Source: PubChem
Compounds with a hit are over-represented: about 11% of the library has one in this group of screens.
JMJD2A Tudor inh: qHTS Assay for Inhibitors of JMJD2A-Tudor Domain; Lysine-specific demethylase 4A (Homo sapiens), O75164; AlphaScreen JMJD2A-Tudor / H3K4me3 peptide binding; Potency, µM (top dose mostly 114 µM), inactives show at the top dose activity change, negative = inhibition, most hits filed as inhibitors; hit rate 4.4% among 390,000; note: potency is the fitted concentration of half-maximal effect; % is set by controls: 0 for no effect and ±100 for the full control effect; nearly all actives have a fitted effect of over 50% in size
G9a block: qHTS Assay for Inhibitors of Histone Lysine Methyltransferase G9a. Potency, µM (doses to about 102 µM), for the others: at the highest dose activity, negative = inhibition, hits mostly inhibitors. hit rate 8.8% among 350,000. Histone-lysine N-methyltransferase EHMT2 (Homo sapiens), Q96KQ7. G9a H3K9 monomethylation, AlphaScreen, 2 h. AID 504332, 2011; note: potency is the fitted concentration of half-maximal effect; % is set by controls: 0 for no effect and ±100 for the full control effect; nearly all actives have a fitted effect of over 75% in size
Target sequence (Q96KQ7 913-1193 limits assumed): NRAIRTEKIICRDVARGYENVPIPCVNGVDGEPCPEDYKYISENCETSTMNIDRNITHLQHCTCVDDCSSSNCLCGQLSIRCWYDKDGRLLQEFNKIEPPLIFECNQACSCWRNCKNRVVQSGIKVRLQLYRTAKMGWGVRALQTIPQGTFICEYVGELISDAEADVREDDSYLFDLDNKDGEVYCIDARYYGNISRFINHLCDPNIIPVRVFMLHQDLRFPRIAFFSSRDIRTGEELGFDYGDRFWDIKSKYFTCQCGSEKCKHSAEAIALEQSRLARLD
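Compounds were preincubated with 20 nM G9a for 15 min, after which biotinylated H3K9 peptide (500 nM) and SAM (20 uM) started a 2 h room-temperature reaction. Monomethylated product was quantified by antibody-based AlphaScreen chemiluminescence.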
L3MBTL1 inh: qHTS Assay for the Inhibitors of L3MBTL1; Lethal(3)malignant brain tumor-like protein 1 (Homo sapiens), Q9Y468; AlphaScreen L3MBTL1–H3K9me1 peptide binding; Potency, µM (series often up to 57.1 µM), inactives show at the top dose activity, negative = inhibition, usual class: inhibitors; hit rate 0.66% among 230,000; AID 485360, 2010; note: potency is the fitted concentration of half-maximal effect; % is set by controls: 0 for no effect and ±100 for the full control effect; nearly all actives have a fitted effect of over 60% in size
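First, the protein-peptide complex forms for 30 min at room temperature (L3MBTL1 50 nM, biotinylated H3K9me1 peptide 75 nM). Next, compounds are pin-transferred and incubated 30 min. Finally, AlphaScreen beads are added and read after 30 min.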
PI5P4Ka inh: qHTS for Inhibitors of phosphatidylinositol 5-phosphate 4-kinase (PI5P4K) | AID 652105, 2013 | max response, % | Phosphatidylinositol 5-phosphate 4-kinase type-2 alpha (Homo sapiens), P48426 | hit rate 1.2% among 330,000 | PI5P4Kalpha enzyme, ADP-Glo luminescence, 60 min; active compounds read low; active = max response of -50% or lower; inconclusive = between -30% and -50%; inactive = -30% or higher; note: value at the top dose of about 77 µM; % is set by controls: 0 for no effect and ±100 for the full control effect
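Quantitative HTS of the MLSMR library against PI5P4Kalpha with substrate. ATP added last at 5 microM final; room temperature, 60 minutes. Remaining ATP depleted, ADP converted and read as luminescence.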
HP1b chromo inh: HTS for Inhibitors of HP1-beta Chromodomain Interactions with Methylated Histone Tails; Chromobox protein homolog 1 (Homo sapiens), P83916; AlphaScreen HP1-beta / biotin-H3K9me3 peptide binding; Potency, µM (titrated, usually from 114 µM), inactives show at the top dose activity change, negative = inhibition, actives largely listed as inhibitors; hit rate 0.56% among 390,000; AID 540317, 2011; note: potency is the fitted concentration of half-maximal effect; nearly all actives have a fitted effect of over 70% in size
Target sequence (P83916 whole entry, looked up): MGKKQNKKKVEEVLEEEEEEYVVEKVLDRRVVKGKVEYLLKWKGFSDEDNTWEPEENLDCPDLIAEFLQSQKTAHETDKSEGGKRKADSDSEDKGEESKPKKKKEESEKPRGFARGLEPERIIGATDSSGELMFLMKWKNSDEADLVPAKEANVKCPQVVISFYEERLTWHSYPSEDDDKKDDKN
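Compound inhibition of the preformed complex between 50 nM HP1-beta and 50 nM biotinylated H3K9me3 peptide was read by AlphaScreen. Buffer was PBS pH 7.4 with 0.01% Tween-20. Incubations ran 30 min at room temperature, with 10 ug/mL donor/acceptor beads.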
BAZ2B inh: qHTS Assay for Inhibitors of BAZ2B. Bromodomain adjacent to zinc finger domain protein 2B (Homo sapiens), Q9UIF8. AlphaScreen BAZ2B-H3K14Ac peptide displacement. Potency, µM (doses to about 114 µM), without a hit: at the highest dose activity change, negative = inhibition, hits mostly inhibitors. hit rate 4.4% among 360,000; note: potency is the fitted concentration of half-maximal effect; % is set by controls: 0 for no effect and ±100 for the full control effect; nearly all actives have a fitted effect of over 60% in size
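BAZ2B 50 nM plus b-H3(5-23)K14Ac 50 nM, PBS pH 7.4/0.01% Tween-20, 30 min RT; compound added (max 110 uM), 30 min RT; streptavidin donor/Ni-chelate acceptor beads 10 ug/mL final, 20 min dark; AlphaScreen read.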
Numbers without * were called inactive; ? = inconclusive; / = no result shown; [ ] = dose if it differs, or a comment. Unless noted, calls come from the whole dose curve; as a rule, active = well fitted inhibition curve with a large enough effect; inconclusive = small, poorly fitted or top-dose-only effect; inactive = no such curve, though single readings can be large or run the other way.

SMILES | JMJD2A Tudor inh | G9a block | L3MBTL1 inh | PI5P4Ka inh | HP1b chromo inh | BAZ2B inh
COc1ccc2c(c1)[nH]c1c(=O)n(/N=C/c3ccc(OC)c(COc4ccccn4)c3)cnc12 | 79µM* | 9% | 10% | -13 | 7% | 4%
COc1ccc2cc(CNCCOCCOCCNCc3ccc4cc(OC)ccc4c3)ccc2c1 | -19% | / | / | -6 | 1% | /
COc1ccccc1NC(=O)CCn1nc(-c2ccccc2OC)c2c(C)cc(C)nc21 | -23% | -33%[59 µM] | / | / | 12% | -18%
N=c1nc(-c2ccccc2)n(-c2ccccc2)s1 | 5.6µM* | / | / | / | ? | /
Cc1ccc(-n2nc(C(=O)N3CCN(c4ccc(F)cc4)CC3)c(=O)n(C)c2=O)cc1 | -19% | -25%[59 µM] | / | / | 14%[57 µM] | -16%
COc1ccc(CCN(C)CCC(=O)Nc2cccc(C)c2)cc1OC | -19% | ? | -1% | -3 | 22% | -8%
CCOC(=O)c1csc(NC(=O)CCSc2ccccc2)n1 | -12% | 8% | -13% | -4 | 78% | 3%
CCOC(=O)c1cc(-c2ccc(OC)cc2)n(CCC(=O)NCc2ccc(OC)cc2)c1C | 3% | -36%[59 µM] | / | / | 31% | 2%
Cc1cc(F)ccc1NC(=O)C1CCN(C(=O)c2cnn(-c3ccccc3)c2-n2cccc2)CC1 | 5% | 2%[59 µM] | / | / | 28% | 0%
CC(=C\c1ccccc1)/C=C1/SC(=S)N(CCCC(=O)O)C1=O | -35% | 40µM* | / | -18 | -11% | ?
CN(CC(=O)O)S(=O)(=O)/C=C/c1ccccc1 | -8% | -39% | 12% | -2 | -13% | -19%
CN(C)CCCN(C(=O)c1ccc(S(=O)(=O)N(C)C2CCCCC2)cc1)c1nc2ccc(F)cc2s1 | ? | 45µM* | / | 2 | -10% | ?
Cc1c(C(=O)NCc2ccccc2)sc2nc3n(c(=O)c12)CCCCC3 | ? | 10µM* | / | / | 33% | ?
COc1ccc(OC)c2sc(N(CCN(C)C)C(=O)c3ccc4ccccc4c3)nc12 | ? | 16µM* | / | 7 | -19%[57 µM] | ?
CCc1ccccc1NC(=O)CSc1nc2[nH]c(=O)cc(O)c2s1 | -6% | -45% | / | ? | 14% | -37%
O=C1Nc2ccccc2C1(O)C/C(=N/O)c1ccccc1 (stereo not given) | 20µM* | -5% | 8% | -11 | -16% | -11%
N#Cc1nc(Nc2cc(F)cc(F)c2)c2ncn(CCCO)c2n1 | -7% | / | / | / | / | /
COC(=O)CN1C(=O)[C@H]2[C@@H](c3ccc(C)o3)N3C(=O)CN(CC4CC4)C(=O)[C@@]3(C)[C@H]2C1=O | -29% | 50µM* | 1% | 0 | 44% | -6%
COc1ccc(NC(=O)CN(C)CC(=O)Nc2sc3c(c2C(N)=O)CCC3)cc1 | -30% | 50µM* | -5% | -10 | 7% | -4%
O=C1c2cccnc2C(Nc2ccccc2Br)N1Cc1ccco1 (stereo not given) | -20% | 50µM* | / | -1 | 9% | -13%
